D2 ag-1: HTS Assay for Allosteric Agonists of the Human D2 Dopamine Receptor: Primary Screen for Agonists | D(2) dopamine receptor (Homo sapiens), P14416 | HEK293 T-REx D2 cells, calcium flux agonist mode | activation, % at 2 µM | hit rate 0.53% among 340,000;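 active means activation over 3 SD above normal in the single-dose calcium agonist read, cut at about 30% in these data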; further: 0% is about no effect
Target sequence (P14416 whole entry, looked up): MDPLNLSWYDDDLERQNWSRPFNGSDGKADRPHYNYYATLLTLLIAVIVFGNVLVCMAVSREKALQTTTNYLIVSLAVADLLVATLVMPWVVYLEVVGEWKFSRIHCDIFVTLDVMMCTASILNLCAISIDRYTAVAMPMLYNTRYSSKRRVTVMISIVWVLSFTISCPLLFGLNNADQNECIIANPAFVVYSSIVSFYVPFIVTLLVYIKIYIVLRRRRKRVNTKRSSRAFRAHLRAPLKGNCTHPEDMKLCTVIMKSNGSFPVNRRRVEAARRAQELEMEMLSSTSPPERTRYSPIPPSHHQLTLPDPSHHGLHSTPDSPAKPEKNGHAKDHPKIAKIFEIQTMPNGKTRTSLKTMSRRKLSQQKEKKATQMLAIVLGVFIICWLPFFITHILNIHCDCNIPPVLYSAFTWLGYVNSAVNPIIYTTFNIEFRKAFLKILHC
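Agonism is scored from calcium flux in a force-coupled, inducible HEK293 cell line expressing D2, read kinetically for 180 s after compound addition against dopamine controls.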
D2 ag-2: Beta-Arrestin HTS for Positive Allosteric Modulators of the Human D2 Dopamine Receptor: Agonists. activation, % (concentration not given with the values). DiscoveRx PathHunter D2 beta-arrestin, luminescence, 90 min; 100% = 57 uM dopamine signal. hit rate 0.084% among 360,000; in the data active means activation above about 40%; inconclusive means between about 15% and that limit
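DiscoveRx PathHunter D2 beta-arrestin cells (2,100/well) attached overnight, then compound-stimulated 90 min at 37 C in HBSS/10 mM HEPES/0.1% Tween-20 buffer; beta-galactosidase complementation read by luminescence after 1 h at ambient temperature. Dopamine 57 uM final (EC100) as control.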
D2 PAM-1: HTS Assay for Positive Allosteric Modulators of the Human D2 Dopamine Receptor: Primary Screen for Potentiators; HEK293 T-REx D2, calcium flux, EC20 dopamine potentiation; hit rate 0.34% among 340,000; potentiation, % at 10 µM; D(2) dopamine receptor (Homo sapiens), P14416;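 active means potentiation over 3 SD above the plate norm, cut at about 30% in these data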; further: 0% is about no effect
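Cells plated with tetracycline inducer and held overnight at 30 C; calcium dye loaded 30–90 min at room temperature; baseline taken, compound added and read 180 s; EC20 dopamine then added and read 180 s.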
D2 antagonist: HTS Assay for Allosteric Antagonists of the Human D2 Dopamine Receptor: Primary Screen for Antagonists. HEK293 TREx D2 cells, calcium flux, dopamine EC80. inhibition, % at 10 µM. hit rate 2% among 340,000; in the data active means inhibition above about 30%; inactive means below that, where a call was filed; further: 0% is about no effect
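Compounds are added to dye-loaded, induced HEK293 T-REx cells coupled to calcium release via D2; after a 3 min kinetic read an EC80 dopamine stimulus is given and fluorescence is recorded for 3 more min.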
D2 PAM-2: Beta-Arrestin HTS for Positive Allosteric Modulators of the Human D2 Dopamine Receptor: Potentiators | DiscoveRx D2 beta-arrestin cells, luminescence, 90 min; 100% = 57 uM dopamine signal | potentiation, % (no concentration beside the values) | hit rate 0.23% among 360,000 | AID 624464, 2012; in the data active means potentiation above about 50%; inconclusive means mostly about 30% to 49%
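D2 cells co-treated with compound plus 50 nM dopamine (EC20) for 90 min at 37 deg C to detect potentiation. Beta-arrestin recruitment was read as enzyme-fragment luminescence after 1 h at ambient temperature. Full response was set by 57 uM dopamine.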
* hit, by the source's call; ? = inconclusive; . = not tested or not shown. Rows were chosen to be rich in hits. Some 2.4% of all compounds tested hit in one or more screens of this group.

SMILES | D2 ag-1 | D2 ag-2 | D2 PAM-1 | D2 antagonist | D2 PAM-2
O=C(COc1ccc(Br)cc1)Nc1ccc2c(c1)C(=O)NC2=O | 0 | -3 | -15 | 33* | -9
Cc1ccccc1C(=O)OCCN(C)Cc1ccccc1 | -2 | -5 | -21 | 32* | -16
CCOC(=O)N1CCC(N2CCN(S(=O)(=O)CC)CC2)CC1 | 0 | 2 | -3 | -4 | -12
CC(=O)c1ccc(NC(=O)c2nc(-c3ccccc3)n(-c3ccc(Cl)cc3)n2)cc1 | -1 | . | 4 | . | .
COc1cc(NC(=O)CCC(=O)Nc2ccc3nc(N4CCOCC4)cc(C)c3c2)cc(OC)c1OC | -1 | -4 | -20 | 31* | -10
CC1CCCN(CCOCCSc2ccccc2)C1 (stereo unspecified) | -3 | -5 | -20 | 2 | -26
CC1(C)Oc2ccc3ccc(=O)oc3c2/C(=C/NNC(N)=S)C1=O | 1 | -9 | -13 | -16 | -5
Cc1ccc(CCNC(=O)c2cc3c(-c4ccccc4F)nn(C)c3s2)cc1 | 0 | . | -14 | . | .
COc1ccccc1CCNC(=O)c1cccc(S(=O)(=O)N2CCc3ccccc3C2)c1 | 0 | -2 | 15 | 18 | -2
CCN(CC)c1ccc(C(=O)NCc2nc3cccnc3n2Cc2ccc(C)cc2)cc1 | 0 | . | 13 | . | .
CCOc1ccccc1NC(=O)NCc1ccccc1 | -1 | -2 | -21 | 42* | -11
COc1ccccc1CNC(=O)CN1N=C(c2ccccc2)CCC1=O | -1 | . | 8 | . | .
Cn1c(N2CCOCC2)c(/C=N/OC(=O)c2ccc(F)cc2)c2ccccc21 | 0 | ? | 12 | -5 | 141*
CC1CCCCN1C(=O)C12CCC(C)(/C(=N/O)C1)C2(C)C (stereo unspecified) | 1 | -2 | 0 | 35* | 0
O=C(O)CN1C(=O)NC2(CCOc3ccccc32)C1=O (stereo unspecified) | 1 | -2 | -3 | -1 | -10
N#Cc1nc(COc2ccccc2Cl)oc1NCc1cccnc1 | -1 | 1 | 4 | 40* | 4
COc1ccc(C(CNC(=O)c2cccc(Br)c2)N2CCCC2)cc1 (stereo unspecified) | 0 | 0 | -22 | 41* | -15
O=C(Nc1ccccc1C(=O)O)c1cccc(NS(=O)(=O)c2ccc(Br)cc2)c1 | . | 3 | . | . | 82*
O=C(Nc1cc(F)ccc1F)C1CCN(c2nc3ccccc3n3cccc23)CC1 | -1 | . | 6 | . | .
COc1cccc(CN2CCN(C(=O)c3cccc(OC)c3)CC2)c1 | 0 | -5 | 2 | 4 | -18
Cc1cc(NC(=O)CCS(=O)(=O)c2nc(-c3ccccc3)cc(C(F)(F)F)n2)no1 | 1 | -7 | 38* | 13 | -19
CCOCCCNC(=O)c1ccc(CN2CCc3ccccc3C2)cc1 | . | 0 | . | . | -38
CCOC(=O)c1[nH]c(=O)[nH]c1CSc1nc(C)cc(C)n1 | -1 | -9 | 13 | 32* | -25
CC1(C(=O)NS(=O)(=O)c2ccccc2Cl)CCN1C(=O)C1(c2ccccc2)CC1 (stereo unspecified) | . | 5 | . | . | 4
COc1ccc2nc(Nc3sc4c(c3C(N)=O)CCCC4)sc2c1 | 2 | ? | -7 | 14 | 55*
Cc1ccc(N2CC(NC(=O)Cc3ccc(F)cc3)CC2=O)cc1C (stereo unspecified) | 1 | . | -5 | . | .
COC(=O)c1ccc(CNC(=O)COC(=O)c2ccccc2-c2ccccc2)cc1 | 1 | -4 | -11 | 16 | -14
CC1CCCN(CCC(=O)c2ccc(Br)cc2)C1 (stereo unspecified) | -1 | 0 | -11 | 29 | -50
Cc1cc(C)nc(SCC(=O)c2ccc([N+](=O)[O-])cc2)n1 | 0 | 3 | -6 | 22 | 76*
CCOc1ccc(N(CC(=O)NCc2ccc(OC)cc2)S(=O)(=O)c2c(C)[nH]c(=O)[nH]c2=O)cc1 | 0 | 9 | 14 | . | -1

High-throughput results: PubChem, National Center for Advancing Translational Sciences (NCATS)
